8 compounds from PubChem BioAssay (NCI) can be followed below.

Each structure is given as a SMILES string. Values joined by “and” are separate entries in the source; they are usually repeats but may differ in a detail not shown here. Identical values can stand only once. Compounds without any hit were thinned out: in the full panel of roughly 83,000, 20% have a hit.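 How to read the values: 0–100, growth inhibition (40 = 60% inhibited); 0, no net growth; -100 to 0, cell death (-40 = 40% of starting cells died; -100 = all dead).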 Active and inactive are the calls of the source. Rule for the calls: active = growth percent below 10; inactive = the rest.

Common to all, as to assay: NCI-60 one-dose screen, 48 h (100 = growth as untreated, 0 = no growth, -100 = all killed)
Holding throughout (conditions): 10 µM unless noted

The subject of assay [1] is SR leukemia.
Assay [2] deals with RPMI-8226 leukemia.
The subject of assay [3] is OVCAR-8 ovarian.
Assay [4] relates to OVCAR-5 ovarian.
The test system of assay [5] is OVCAR-4 ovarian.
For assay [6], the system named is SK-OV-3 ovarian.
The test system of assay [7] is IGROV1 ovarian.
Assay [8] deals with OVCAR-3 ovarian.
Assay [9] concerns HS 578T breast.
The test system of assay [10] is NCI/ADR-RES ovarian.

On to `Cc1ccc2nc3c(nc2c1)-c1cccc2cccc-3c12`, for which the growth in assay [1] was 64.9% (inactive); in assay [2], 89.9% (inactive); in [3], 69.6% (inactive); in [4], 94.6% (inactive); in assay [5] it was 92% (inactive); in assay [6] it was 112% (inactive). Moreover, the growth in assay [7] was 63.9% (inactive); in assay [8] it was 88.1% (inactive); in [9], 92.9% (inactive); in [10], 86.1% (inactive).

Consider `CCN(CC)CCC(CNc1c2ccc([N+](=O)[O-])cc2nc2cc(OC)c(OC)cc12)c1ccccc1` (stereo not given), for which the growth in assay [1] is -14.8% (active); in [2] it was -5.85% (active) and -73% (active); in [3], 6.28% (active) and -80.7% (active); in assay [4], -13.3% (active) and -83.9% (active); in assay [5] it was -53.2% (active) and -94.6% (active); in [6], 27.3% (inactive) and -64.1% (active). The growth in assay [7] was -49.8% (active) and -64% (active); in assay [8], -38% (active) and -100% (active); in [9], 44.4% (inactive); in assay [10] it was 30.5% (inactive) and -58.4% (active).

Regarding `CCN(CC)CCCC(CNc1ccnc2cc(Cl)ccc12)c1ccc(Cl)cc1` (stereo not given), the growth in assay [1] is -42.9% (active) and -57.7% (active); in assay [2], -7.53% (active) and -24.9% (active); in assay [3] it was 7.69% (active) and 8.6% (active); in assay [4], 17.5% (inactive) and 62.9% (inactive); in assay [5], -34.9% (active) and 14.3% (inactive); in assay [6], 28% (inactive) and 99.4% (inactive). Further, the growth in [7] was -9.56% (active) and 20.2% (inactive); in assay [8], 43% (inactive) and 19.9% (inactive); in [9] it was 21.6% (inactive); in assay [10], 19.5% (inactive) and 15.9% (inactive).

On to `CC1CCCC(=O)O1` (stereo not given), for which the growth in [1] is 104% (inactive); in assay [2], 96.7% (inactive) and 94.7% (inactive); in assay [3], 110% (inactive) and 95.2% (inactive); in assay [4] it was 101% (inactive); in assay [5], 96% (inactive) and 104% (inactive); in [6], 98% (inactive) and 110% (inactive). The growth was 96% (inactive) and 99.9% (inactive) in assay [7]; 103% (inactive) and 115% (inactive) in assay [8]; 110% (inactive) and 105% (inactive) in assay [9]; 103% (inactive) and 99.8% (inactive) in assay [10].

For `O=C(Oc1cccc(OC(=O)c2ccccc2)c1)c1ccccc1`, the growth in assay [1] is 94.4% (inactive); in assay [2], 69.9% (inactive) and 104% (inactive); in [3], 110% (inactive); in assay [4], 92.7% (inactive) and 102% (inactive); in assay [5] it was 97.3% (inactive) and 92.1% (inactive); in assay [6], 126% (inactive) and 97.4% (inactive). Moreover, the growth in [7] is 109% (inactive); in assay [8] it was 76.3% (inactive) and 101% (inactive); in assay [9], 78.4% (inactive) and 102% (inactive); in [10] it was 95.5% (inactive) and 97.7% (inactive).

As to `CCN(CC)C(=O)c1cccnc1`, the growth was 90.5% (inactive) in [1]; 105% (inactive) in [2]; 98.8% (inactive) in assay [3]; 99.4% (inactive) in [4]; 112% (inactive) in [5]; 109% (inactive) in assay [6]. Moreover, the growth in assay [7] was 130% (inactive); in assay [8], 109% (inactive); in assay [9], 108% (inactive); in assay [10], 111% (inactive).

For the compound `O=C1c2ccccc2C(=O)c2c(NCCNCCO)ccc(NCCNCCO)c21`, the growth was 57.6% (inactive) and 5.34% (active) and -17.9% (active) in [1]; 55.6% (inactive) and 54% (inactive) and 33.8% (inactive) in assay [2]; 0.849% (active) and 17.5% (inactive) in assay [3]; -51.8% (active) and 43.9% (inactive) and 35.5% (inactive) in assay [4]; -16.3% (active) and 1.58% (active) and 1.59% (active) in assay [5]; -4.52% (active) and 27.8% (inactive) and 34.9% (inactive) in assay [6]. The growth was 29.1% (inactive) and 16.9% (inactive) in [7]; 64.1% (inactive) and 44.1% (inactive) in assay [8]; -20.7% (active) and -14.7% (active) and 30.7% (inactive) in assay [9]; -24.9% (active) and 93.1% (inactive) and 102% (inactive) in assay [10].

Consider `COc1ccc2nc(Cl)cc(C)c2c1`, for which the growth was 88.2% (inactive) and 82.3% (inactive) in assay [1]; 95.6% (inactive) and 109% (inactive) in [2]; 101% (inactive) and 47.4% (inactive) in [3]; 93.7% (inactive) and 93.4% (inactive) in [4]; 99.2% (inactive) and 91.8% (inactive) in assay [5]; 107% (inactive) and 124% (inactive) in assay [6]. Also, the growth in assay [7] was 108% (inactive) and 132% (inactive); in assay [8] it was 119% (inactive); in [9], 113% (inactive); in [10] it was 98.9% (inactive) and 102% (inactive).
